The AC50 is the concentration giving half of the maximal activity seen.

SMILES strings stand for the structures. Active and inactive are the calls of the source. The calls were made as follows: active = hit-call score of the fitted dose curve at least 0.9, where 1 is the maximum; inactive = score below 0.9.

Read-out in the first assay: not listed separately
Put plainly: BSK_SAg_PBMCCytotoxicity: PBMC Cytotoxicity Assessment in the BioMAP Diversity Plus: SAg Assay (AID 2283093).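 Also: PBMC viability measured as Alamar Blue reduction fluorescence at 546/580 nm; fitted both ways against DMSO so a hit may be loss or gain of signal.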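 As to AC50: PBMC superantigen activated with SEB plus TSST-1 one hour after compound addition.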 Conditions: primary human HUVEC with PBMC. The procedure, abridged: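 Human umbilical vein endothelial cells co-cultured with PBMC; PBMC (75,000/well) pre-treated with compound 1 h, then activated with SEB and TSST-1 (20 ng/mL final each) for 90 h. Alamar Blue added 6 h, fluorescence 546/580 nm; bidirectional fit versus DMSO.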
Consider `CCCCCCCCC(CO)CCCCCC` (stereo unspecified), for which the result was inactive.

Regarding `Oc1c(Cl)cc(Cl)c(Cl)c1Cl`, the half-maximal activity concentration (AC50) is 0.0683 µM (active).

As for `CCOC(=O)C1=NN(c2ccc(Cl)cc2Cl)C(C)(C(=O)OCC)C1` (stereo unspecified), the outcome was inactive.

`c1ccc2sc(SSN3CCOCC3)nc2c1`: the half-maximal activity concentration (AC50) was 20 µM (active).

For the compound `CCOC(=O)/C=C\C(=O)OCC`, the result was inactive.

For `Cc1ccc([N+](=O)[O-])cc1N`, the result was inactive.

With `CC(c1cc(C(C)(C)C)cc(C(C)(C)C)c1O)c1cc(C(C)(C)C)cc(C(C)(C)C)c1O`, the result was inactive.

`CCCCCCCCCCCC(=O)N(C)CC(=O)O`: the result was inactive.

Take `C=CC(=O)NC(C)(C)C`: the outcome was inactive.

In the case of `C=CC(=O)OCCCCCCOC(=O)C=C`, the AC50 was 3.97 µM (active).

`CC=C(C)C(C)=O`: the result was inactive.

`CCN1CN(CC)CN(CC)C1`: the result was inactive.

Turning to `Fc1ccc(Br)cc1`, the result was inactive.

Take `C=C(C)C(=O)OCCCCCCCCCCCC`: the result was inactive.

Regarding `CCCCCC1=CCCC1=O`, the outcome was inactive.

For `O=C(Cl)c1c(Cl)c(Cl)c(C(=O)Cl)c(Cl)c1Cl`, the outcome was inactive.

For the compound `C=CCCCCCCCCC=O`, the outcome was inactive.

`Oc1ccccc1Cc1ccccc1O`: the result was inactive.

Consider `COc1ccc(C(=O)c2ccccc2)c(O)c1`, for which the result was inactive.

Take `CC(C)[N+](C)(CCOC(=O)C1c2ccccc2Oc2ccccc21)C(C)C`: the result was inactive.

On to `O=C1CCCCCCCCCCC1`, for which the outcome was inactive.

Take `CCCCCCCO`: the outcome was inactive.

Turning to `CCCCCCOC(=O)CCCCC(=O)OCCCCCC`, the result was inactive.

On to `CCc1cccc(C)c1N(C(=O)CS(=O)(=O)O)C(C)COC` (stereo unspecified), for which the result was inactive.

Regarding `Oc1ccc(/C=C/c2cc(O)cc(O)c2)cc1`, the outcome was inactive.

In the case of `Clc1cc(Cl)c(Cl)c(Cl)c1Cl`, the outcome was inactive.

In the case of `CCCC(C)C(=O)OCC` (stereo unspecified), the result was inactive.

Read-out in the next assay: Interleukin-8 (IL8), CXCL8 (gene 3576)
Put plainly: BSK_SAg_IL8: BioMAP Diversity Plus: SAg Assay for Interleukin-8 (IL8) Biomarker Activity (AID 2283094). Conditions: primary human HUVEC with PBMC; actives raise or lower the signal. The essentials:
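Human umbilical vein endothelial cells co-cultured with peripheral blood mononuclear cells; IL-8 measured by ELISA 24 h after chemical dosing. Bidirectional concentration-response fitting used DMSO as negative control and activity baseline.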
`CCCCCCCCC(CO)CCCCCC` (stereo unspecified): the result was inactive.

On to `Oc1c(Cl)cc(Cl)c(Cl)c1Cl`, for which the AC50 was 29.9 µM (active).

Turning to `CCOC(=O)C1=NN(c2ccc(Cl)cc2Cl)C(C)(C(=O)OCC)C1` (stereo unspecified), the result was inactive.

With `c1ccc2sc(SSN3CCOCC3)nc2c1`, the result was inactive.

Consider `CCOC(=O)/C=C\C(=O)OCC`, for which the result was inactive.

Turning to `Cc1ccc([N+](=O)[O-])cc1N`, the result was inactive.

As to `CC(c1cc(C(C)(C)C)cc(C(C)(C)C)c1O)c1cc(C(C)(C)C)cc(C(C)(C)C)c1O`, the result was inactive.

Turning to `CCCCCCCCCCCC(=O)N(C)CC(=O)O`, the result was inactive.

On to `C=CC(=O)NC(C)(C)C`, for which the outcome was inactive.

As for `C=CC(=O)OCCCCCCOC(=O)C=C`, the AC50 was 0.714 µM (active).

On to `CC=C(C)C(C)=O`, for which the outcome was inactive.

As to `CCN1CN(CC)CN(CC)C1`, the result was inactive.

Regarding `Fc1ccc(Br)cc1`, the outcome was inactive.

As for `C=C(C)C(=O)OCCCCCCCCCCCC`, the result was inactive.

For the compound `CCCCCC1=CCCC1=O`, the result was inactive.

Regarding `O=C(Cl)c1c(Cl)c(Cl)c(C(=O)Cl)c(Cl)c1Cl`, the outcome was inactive.

Take `C=CCCCCCCCCC=O`: the outcome was inactive.

Turning to `Oc1ccccc1Cc1ccccc1O`, the result was inactive.

On to `COc1ccc(C(=O)c2ccccc2)c(O)c1`, for which the outcome was inactive.

As to `CC(C)[N+](C)(CCOC(=O)C1c2ccccc2Oc2ccccc21)C(C)C`, the result was inactive.

For the compound `O=C1CCCCCCCCCCC1`, the outcome was inactive.

`CCCCCCCO`: the outcome was inactive.

For the compound `CCCCCCOC(=O)CCCCC(=O)OCCCCCC`, the result was inactive.

Consider `CCc1cccc(C)c1N(C(=O)CS(=O)(=O)O)C(C)COC` (stereo unspecified), for which the outcome was inactive.

As to `Oc1ccc(/C=C/c2cc(O)cc(O)c2)cc1`, the result was inactive.

Take `Clc1cc(Cl)c(Cl)c(Cl)c1Cl`: the outcome was inactive.

Turning to `CCCC(C)C(=O)OCC` (stereo unspecified), the outcome was inactive.

Read-out in the next assay: not listed separately
In words: BSK_SAg_Proliferation: Cell Proliferation Assessment in the BioMAP Diversity Plus: SAg Assay (AID 2283095).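 Also: relative cell number as total protein by SRB absorbance in sub-confluent culture.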 Conditions: primary human HUVEC with PBMC. The procedure, abridged:
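Human umbilical vein endothelial cells co-cultured with peripheral blood mononuclear cells; total protein measured by sulforhodamine B staining (0.1% SRB after 10% TCA fixation), absorbance at 560 nm, at 96 h. Bidirectional fit against DMSO baseline.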
With `CCCCCCCCC(CO)CCCCCC` (stereo unspecified), the result was inactive.

Turning to `Oc1c(Cl)cc(Cl)c(Cl)c1Cl`, the half-maximal activity concentration (AC50) is 20 µM (active).

On to `CCOC(=O)C1=NN(c2ccc(Cl)cc2Cl)C(C)(C(=O)OCC)C1` (stereo unspecified), for which the result was inactive.

Turning to `c1ccc2sc(SSN3CCOCC3)nc2c1`, the AC50 is 8.5 µM (active).

Consider `CCOC(=O)/C=C\C(=O)OCC`, for which the result was inactive.

Take `Cc1ccc([N+](=O)[O-])cc1N`: the outcome was inactive.

For `CC(c1cc(C(C)(C)C)cc(C(C)(C)C)c1O)c1cc(C(C)(C)C)cc(C(C)(C)C)c1O`, the AC50 is 5.29 µM (active).

Regarding `CCCCCCCCCCCC(=O)N(C)CC(=O)O`, the result was inactive.

For the compound `C=CC(=O)NC(C)(C)C`, the outcome was inactive.

With `C=CC(=O)OCCCCCCOC(=O)C=C`, the AC50 is 0.89 µM (active).

For the compound `CC=C(C)C(C)=O`, the result was inactive.

As for `CCN1CN(CC)CN(CC)C1`, the AC50 was 36.3 µM (active).

Take `Fc1ccc(Br)cc1`: the result was inactive.

As for `C=C(C)C(=O)OCCCCCCCCCCCC`, the result was inactive.

On to `CCCCCC1=CCCC1=O`, for which the outcome was inactive.

With `O=C(Cl)c1c(Cl)c(Cl)c(C(=O)Cl)c(Cl)c1Cl`, the outcome was inactive.

In the case of `C=CCCCCCCCCC=O`, the outcome was inactive.

As for `Oc1ccccc1Cc1ccccc1O`, the result was inactive.

On to `COc1ccc(C(=O)c2ccccc2)c(O)c1`, for which the outcome was inactive.

For `CC(C)[N+](C)(CCOC(=O)C1c2ccccc2Oc2ccccc21)C(C)C`, the outcome was inactive.

Turning to `O=C1CCCCCCCCCCC1`, the outcome was inactive.

For `CCCCCCCO`, the result was inactive.

On to `CCCCCCOC(=O)CCCCC(=O)OCCCCCC`, for which the outcome was inactive.

On to `CCc1cccc(C)c1N(C(=O)CS(=O)(=O)O)C(C)COC` (stereo unspecified), for which the outcome was inactive.

In the case of `Oc1ccc(/C=C/c2cc(O)cc(O)c2)cc1`, the half-maximal activity concentration (AC50) is 20 µM (active).

In the case of `Clc1cc(Cl)c(Cl)c(Cl)c1Cl`, the outcome was inactive.

With `CCCC(C)C(=O)OCC` (stereo unspecified), the result was inactive.
